Experimental data from the supplement of paper PMC10338343.
± gives the standard deviation.

Test system: MILI (PIWIL2) piRISC loaded with L1MC piRNA (26 nt)
Assay: pre-steady-state target cleavage rate (min^-1); guide: L1MC piRNA 5'p-UAACUAAAUACUAUGCAAGCUGUAGG; MIWI and MILI are mouse PIWI proteins and EfPiwi is from a freshwater sponge; tags in brackets are library labels; higher = faster piRNA-guided slicing of the target
Outline: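 At 33 °C in HEPES–potassium acetate buffer, a transcribed, DNA-blocked target RNA library […] was exposed for 0–8 or 0–960 min to 1 nM active affinity-purified piRISC carrying a single synthetic guide, with or without 500 nM GTSF1 partner protein. Uncleaved targets were sequenced and normalised to depth and to weakly complementary targets. With three trials pooled and k3 capped at 0.0001 min^-1, a burst-and-steady-state fit produced the pre-steady-state cleavage rate.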

[1] = auxiliary factor: 500 nM mouse GTSF1
[2] = auxiliary factor: none (no GTSF1)
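Further: 1 nM active piRISC with 0.1 nM target library at 33 °C single turnover.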

| Sequence | pre-steady-state target cleavage rate [1] | pre-steady-state target cleavage rate [2] |
| --- | --- | --- |
| UCCUGGAUGAGGUUGCAUAGUAUUUUGUUA | 0.0801 ± 0.024 | 0.00402 ± 0.0029 |
| UCCUGGAUGUGCUAGGAUAGUAUUUAGUUA | 0.103 ± 0.014 | 0.00564 ± 0.0022 |
| UCCUCCUACAGCUUGCAUUGUAUUUACUUA | 0.145 ± 0.021 | 0.00286 ± 0.0022 |
| UCCUGGAUGUCGUUGCAAAGUAUUUAGUAA | 0.0183 ± 0.0061 | 0.00357 ± 0.0021 |
| UCCUGGAACUCGUUGCAUAGUAUUUAGUAA | 0.165 ± 0.021 | 0.00378 ± 0.002 |
| UCCUCCUACAGCUUGCAUAGUAUAUUAGUUA | 0.282 ± 0.019 | 0.00588 ± 0.0024 |
| UCCUGGAUGUCGUUGCAUAGUAUUUAAGUUA | 0.191 ± 0.032 | 0.00676 ± 0.0028 |
| UCCUGGAUGUGCUUGGUUAGUAUUUAGUUA | 0.0978 ± 0.017 | 0.01 ± 0.0025 |
| UCCUGGUACAGGAUGCAUAGUAUUUAGUUA | 0.215 ± 0.021 | 0.0111 ± 0.0037 |
| UCCUCCUAAAGCUUGCAUAGUAUUUAGUUA | 0.157 ± 0.019 | 0.00372 ± 0.0021 |
| UCCUGGAUGUCCUUGAUAGUAUUUAGUUA | 0.00551 ± 0.0039 | 0.00337 ± 0.0019 |
| UCCUGGAUCAGCUUGCAUAGUAUUCUAGUUA | 0.239 ± 0.034 | 0.00658 ± 0.0024 |
| UCCUGGAUGUCGUUGCAUAGUAAUUUGUUA | 0.00776 ± 0.005 | 0.00315 ± 0.0027 |
| UCCUGGUACAGCUUCGAUAGUAUUUAGUAA | 0.26 ± 0.046 | 0.00305 ± 0.0029 |
| UCCUGGAUGUGCUUGCAAAGUAUUUAGUAA | 0.033 ± 0.0074 | 0.00287 ± 0.0025 |
| UCCUGGAUGUCCUUGAAUAGUAUUUAGUUA | 0.122 ± 0.023 | 0.011 ± 0.0029 |
| UCCUGCUACAGCUUGCAUCGUAUUUAGUUA | 0.168 ± 0.022 | 0.006 ± 0.0019 |
| UCCUGGAUGAGCUUGCAAACUAUUUAGUUA | 0.00935 ± 0.0025 | 0.00292 ± 0.0024 |
| UCCUGGAUGAGCUAGCUUAGUAUUUAGUUA | 0.13 ± 0.012 | 0.00773 ± 0.0023 |
| UCCUGGAUGUCGUUGCAUAGUAGUUAGUUA | 0.013 ± 0.0052 | 0.00511 ± 0.0031 |

| Sequence | pre-steady-state target cleavage rate [1] | pre-steady-state target cleavage rate [2] |
| --- | --- | --- |
| UCCUGGUACAGCUAGCAUAGUAUAUAGUUA | 0.183 ± 0.026 | 0.00329 ± 0.0024 |
| UCCUGGAUGAGCUUGCAUAGUUUUUUGUUA | 0.0139 ± 0.0061 | 0.00346 ± 0.003 |
| UCCUGGAUGUCCUUGCAUAGUAAUAAGUUA | 0.0367 ± 0.013 | 0.00284 ± 0.0025 |
| UCCUGGAUGAGCAUGGAUAGUAUUUAGUUA | 0.189 ± 0.019 | 0.0105 ± 0.0024 |
| UCCUGGAUGACCUUGCAUAGUAUUUAGUUA | 0.177 ± 0.023 | 0.0057 ± 0.0024 |
| UCCUGGUACAGCUUGCAUUGAAUUUAGUUA | 0.047 ± 0.015 | 0.00399 ± 0.0037 |
| UCCUGGAUCAGGUUGCAUAGAAUUUAGUUA | 0.0266 ± 0.0065 | 0.00431 ± 0.0021 |
| UCCUGGUACAGCUUGCAUAGUAUUUAAUUA | 0.0793 ± 0.022 | 0.00528 ± 0.0035 |
| UCCUGGAUGUGCUUGCAUAGUAUUUAGUCA | 0.117 ± 0.018 | 0.00487 ± 0.0035 |
| UCCUGGUACAGCUUGCAUAGGUAUUUAGUUA | 0.0078 ± 0.0065 | 0.00574 ± 0.0037 |
| UCCUGGUACAGCUUGCAUAGUAUUUAGUGA | 0.129 ± 0.021 | 0.00389 ± 0.0025 |
| UCCUGGAUGUGGUUGCAUAGUAUUAAGUUA | 0.171 ± 0.048 | 0.00678 ± 0.0029 |
| UCCUGGAUGUGCAUGGAUAGUAUUUAGUUA | 0.11 ± 0.013 | 0.0094 ± 0.0023 |
| UCCUGGAUGUGCUUGCAUACAAUUUAGUUA | 0.00405 ± 0.0039 | 0.0028 ± 0.0024 |
| UCCUGGAUGAGGUUGCAUAGUAAUUAGUUA | 0.117 ± 0.032 | 0.00411 ± 0.0022 |
| UCCUGGAUCAGCUAGCAUAGAAUUUAGUUA | 0.0367 ± 0.0066 | 0.00247 ± 0.0025 |
| UCCUGGAUGUCGUAGCAUAGUAUUAAGUUA | 0.0506 ± 0.013 | 0.00246 ± 0.0024 |
| UCCUGGAUGUCGAAGCAUAGUAUUUAGUCA | 0.0245 ± 0.0057 | 0.00315 ± 0.0019 |
| UCCUGGAUGUGCUUGCAUAGUUAUUAGUUA | 0.00903 ± 0.0055 | 0.00639 ± 0.0025 |
| UCCUGGAUGUCCUUGCUUUGUAUUUAGUUA | 0.00984 ± 0.0041 | 0.00458 ± 0.0025 |

| Sequence | pre-steady-state target cleavage rate [1] | pre-steady-state target cleavage rate [2] |
| --- | --- | --- |
| UCCUGGAUGAGCAUGCAUAGUAUUUACUUA | 0.122 ± 0.029 | 0.00352 ± 0.0028 |
| UCCUGGUACAGGUUGCUUAGUAUUUAGUUA | 0.328 ± 0.022 | 0.0176 ± 0.0042 |
| UCCUGGAUGUGCUAGCAUAGUAUUUAGUAA | 0.12 ± 0.017 | 0.00339 ± 0.0027 |
| UCCUGGUACUGCUUGGAUAGUAUUUAGUUA | 0.179 ± 0.029 | 0.00767 ± 0.0042 |
| UCCUGGAUGUGCUUGCAUAGGUAUUUAGUUA | 0.0061 ± 0.0046 | 0.00533 ± 0.0032 |
| UCCUGGAUGUCCUUGCAUAGUAAUUAGUUA | 0.111 ± 0.019 | 0.00618 ± 0.0018 |
| UCCUGGAUGUCGAUCGCAUAGUAUUUAGUUA | 0.0384 ± 0.0094 | 0.00367 ± 0.0026 |
| UCCUGGAACAGCUUCGUUAGUAUUUAGUUA | 0.181 ± 0.013 | 0.00414 ± 0.0022 |
| UCCUGGAUGUGCUAGCAUUGUAUUUAGUUA | 0.0146 ± 0.0031 | 0.00365 ± 0.0026 |
| UCCUGGAUGUCCUUGCAUCGUAUUUAGUUA | 0.0423 ± 0.015 | 0.00482 ± 0.0021 |
| UCCUGGUACAGCUUGCAUAGUUUUUAGUUA | 0.0505 ± 0.013 | 0.00579 ± 0.0038 |
| UCCUGGAUGUCGGUGCAUAGUAUUUAGUUA | 0.0897 ± 0.011 | 0.00862 ± 0.0023 |
| UCCUCCUACACUUGCAUAGUAUUUAGUUA | 0.248 ± 0.016 | 0.00564 ± 0.002 |
| UCCUGGAUGUGCUAGCAUAGUAAUUAGUUA | 0.0614 ± 0.011 | 0.00598 ± 0.0021 |
| UCCUGGAUGUCCUUGCAUAGUAUAUAGUUA | 0.149 ± 0.026 | 0.00505 ± 0.0026 |
| UCCUGGAUCAGCAUGGAUAGUAUUUAGUUA | 0.19 ± 0.0097 | 0.0106 ± 0.0024 |
| UCCUGGAACACCUUGGAUAGUAUUUAGUUA | 0.153 ± 0.021 | 0.00568 ± 0.0025 |
| UCCUGGUACACCUUGCAAAGUAUUUAGUUA | 0.0646 ± 0.011 | 0.0081 ± 0.0033 |
| UCCUGGAUGAGGUUGGAUAGUAUUUAGUUA | 0.132 ± 0.021 | 0.00824 ± 0.0025 |
| UCCUGGAUGUCCAUGGAUAGUAUUUAGUUA | 0.0252 ± 0.0073 | 0.00317 ± 0.0025 |
